Measured values: PubChem BioAssay AID651650 (Sanford-Burnham Center for Chemical Genomics, 2012)

These compounds were tested against Neuropilin-1 (Homo sapiens) (UniProt O14786) (assay: NRP-1 b1b2 CendR peptide binding inhibitors, dose response, biochemical, FP and AlphaScreen panel (AID 651650)). Details: NRP-1 b1b2 / RPARPAR peptide binding, FP or AlphaScreen; run 1, at 100 µM (top of the series).
Neuropilin-1 (Homo sapiens), sequence (O14786 whole entry, looked up): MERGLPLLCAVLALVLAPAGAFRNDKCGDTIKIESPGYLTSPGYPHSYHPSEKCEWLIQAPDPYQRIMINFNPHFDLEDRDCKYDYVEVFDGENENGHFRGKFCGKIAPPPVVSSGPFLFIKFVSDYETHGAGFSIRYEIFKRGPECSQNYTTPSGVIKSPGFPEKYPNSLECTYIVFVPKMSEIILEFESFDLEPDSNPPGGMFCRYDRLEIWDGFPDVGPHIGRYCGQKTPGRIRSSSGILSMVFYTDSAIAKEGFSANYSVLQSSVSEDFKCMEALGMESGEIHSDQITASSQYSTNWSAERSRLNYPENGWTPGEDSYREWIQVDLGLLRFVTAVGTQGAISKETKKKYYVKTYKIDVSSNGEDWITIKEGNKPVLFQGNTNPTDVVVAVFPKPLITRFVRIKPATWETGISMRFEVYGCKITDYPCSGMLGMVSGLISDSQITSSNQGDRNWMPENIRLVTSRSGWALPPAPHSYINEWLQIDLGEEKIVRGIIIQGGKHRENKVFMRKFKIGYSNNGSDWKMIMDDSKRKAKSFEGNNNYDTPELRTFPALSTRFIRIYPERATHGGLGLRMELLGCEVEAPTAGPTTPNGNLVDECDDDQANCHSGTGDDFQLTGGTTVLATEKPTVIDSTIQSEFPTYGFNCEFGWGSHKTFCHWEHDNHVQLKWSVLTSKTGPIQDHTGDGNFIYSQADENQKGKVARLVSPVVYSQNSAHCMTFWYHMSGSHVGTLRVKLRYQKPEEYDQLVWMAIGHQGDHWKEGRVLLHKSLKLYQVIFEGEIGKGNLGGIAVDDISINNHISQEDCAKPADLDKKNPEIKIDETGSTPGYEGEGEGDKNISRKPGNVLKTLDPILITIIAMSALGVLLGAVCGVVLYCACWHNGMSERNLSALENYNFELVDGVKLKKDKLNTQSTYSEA

Q: With `O=C(NNC(=O)c1csc(N2CCOCC2)n1)c1ccc(=O)[nH]c1` as the compound, how does the inhibition read?
A: Its inhibition is 39.8%.

Q: How did the inhibition turn out when `COc1ccc(C(=O)COC(=O)C(CCSC)NS(=O)(=O)c2ccc(Cl)cc2)cc1` (stereo not given) was run?
A: Its inhibition is -2.36%.

Q: How did the inhibition turn out when `CCOc1ccc(S(=O)(=O)NNC(=O)c2cc3ccccc3o2)cc1` was run?
A: Its inhibition is 1.91%.

Q: For `CC(/C=C/c1ccccc1)=N\NC(=O)CCc1ccccc1`, which inhibition is on record?
A: The inhibition was 19.2%.

Q: With `CCc1cc(C(=O)OC)c(NC(=O)c2ccoc2C)s1` as the compound, how does the inhibition read?
A: Its inhibition is 41.2%.

Q: `CC(C)(C)OC(=O)NCc1ccc(CNC(=O)c2nc[nH]c2C(=O)N2CCN(C(=O)OC(C)(C)C)CC2)cc1` was tested. Which inhibition did it give?
A: Its inhibition is 16.3%.

Q: For `CC(Oc1ccccc1)C(=O)NC1=NCCS1` (stereo not given), which inhibition is on record?
A: Its inhibition is 51.9%.

Q: With `Cc1ccc(C)c(-n2c(SCC(=O)NC(C(=O)O)C(C)C)nnc2-c2cccc(Cl)c2)c1` (stereo not given) as the compound, how does the inhibition read?
A: Its inhibition is 46.2%.

Q: `Fc1cc(Cl)ccc1Nc1nc(NCc2ccccc2)nc2ccsc12` was tested. Which inhibition did it give?
A: Its inhibition is 23%.

Q: For `COC(=O)Cc1ccc(NC(=S)NCCCO)cc1`, which inhibition is on record?
A: Its inhibition is 49.7%.

Q: For `Cc1onc(-c2ccccc2)c1C(=O)N1CCCC1`, which inhibition is on record?
A: Its inhibition is 31.9%.

Q: How did the inhibition turn out when `CCCc1c(O)c2ccccc2[nH]c1=O` was run?
A: The inhibition was 5.68%.

Q: With `CC(C)(C)c1nc(SCC(=O)NCc2ccco2)c2ccccc2n1` as the compound, how does the inhibition read?
A: The inhibition was 44.2%.

Q: With `O=C1c2cc([N+](=O)[O-])cc3cc([N+](=O)[O-])cc(c23)C(=O)N1c1ccccn1` as the compound, how does the inhibition read?
A: Its inhibition is 17.2%.

Q: How did the inhibition turn out when `O=C(NCCN1CCOCC1)c1cc(-c2ccc(F)cc2)on1` was run?
A: Its inhibition is 17.9%.

Q: How did the inhibition turn out when `CCN(C[C@H]1N[C@@](CC)(C(=O)OC)[C@H]2C(=O)N(C)C(=O)[C@@H]12)S(=O)(=O)c1ccc(OC)cc1` was run?
A: The inhibition was 30.5%.

Q: For `Cc1ccc(Cn2c(C(C)Nc3nc(-c4ccc(Cl)c([N+](=O)[O-])c4)cs3)nc3cc(C(F)(F)F)ccc32)cc1` (stereo not given), which inhibition is on record?
A: Its inhibition is 41.6%.

Q: How did the inhibition turn out when `CCOC(=O)N1CCN(C(=O)c2cc(COc3ccc(OC)cc3Cl)on2)CC1` was run?
A: The inhibition was 37.8%.

Q: With `CCn1ncc(Br)c1C(=O)N(C)C12CC3CC(CC(C3)C1)C2` as the compound, how does the inhibition read?
A: Its inhibition is 41.8%.

Q: With `CC(C)COC(=O)C1C2C=CC3(CN(C(C)c4ccc(Br)cc4)C(=O)C13)O2` (stereo not given) as the compound, how does the inhibition read?
A: Its inhibition is 60.2%.
